Measured values from PubChem BioAssay AID1619 (SRMLSC, 2009).
About 830 (0.38%) of roughly 220,000 compounds were called active.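 How the source made its calls: active means compound inhibiting the enzyme by more than half at any dose during confirmatory dose-response retesting; inconclusive means strong single-dose inhibitors picked by rank but not retested; inactive means the rest.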 Only a sample is shown. Potency and affinity values are given separately.

These compounds were tested against Leucine aminopeptidase (Plasmodium falciparum (isolate 3D7)) (UniProt Q8IL11) (assay: P. falciparum M17LAP inhibitors, primary screen, biochemical, fluorogenic H-Leu-NHMec substrate, 1536-well (AID 1619;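 further: plate controls were full reaction with DMSO carrier for no effect and no enzyme background for full effect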)). Conditions: recombinant M17LAP, H-Leu-NHMec fluorogenic kinetic assay; at 30 µM; active compounds read high.
Chain of Leucine aminopeptidase (Plasmodium falciparum (isolate 3D7)) (Q8IL11 whole entry, looked up): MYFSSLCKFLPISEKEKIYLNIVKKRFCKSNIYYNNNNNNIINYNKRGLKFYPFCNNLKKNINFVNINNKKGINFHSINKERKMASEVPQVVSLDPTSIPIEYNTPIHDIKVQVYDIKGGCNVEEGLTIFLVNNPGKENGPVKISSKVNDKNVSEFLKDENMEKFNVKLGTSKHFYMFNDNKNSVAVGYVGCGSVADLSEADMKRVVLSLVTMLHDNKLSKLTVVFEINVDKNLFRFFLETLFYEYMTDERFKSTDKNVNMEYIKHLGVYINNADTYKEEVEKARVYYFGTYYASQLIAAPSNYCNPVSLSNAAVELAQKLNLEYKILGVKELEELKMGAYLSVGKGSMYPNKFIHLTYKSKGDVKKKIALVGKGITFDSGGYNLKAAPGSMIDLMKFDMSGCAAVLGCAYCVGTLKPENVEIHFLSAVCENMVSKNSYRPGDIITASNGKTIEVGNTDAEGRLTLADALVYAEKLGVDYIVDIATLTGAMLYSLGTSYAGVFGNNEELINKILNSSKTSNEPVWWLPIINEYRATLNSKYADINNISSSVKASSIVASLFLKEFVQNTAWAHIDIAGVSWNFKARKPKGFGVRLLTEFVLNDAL

inhibition, inactive:
O=C(NNC(=S)NC1CCCCC1)c1sc2ccccc2c1Cl 13.2%
O=C(NNC(=O)C1CC2CCC1C2)c1ccccc1 (centres undefined) 17.8%
CC(C)(C)c1ccc(/C=C2\Oc3cc(OC(=O)N4CCOCC4)ccc3C2=O)cc1 -5.21%
CCCC(C)NS(=O)(=O)c1ccc(OC)c(C)c1 (centres undefined) 1.13%
Cn1c(-c2ccc3ccccc3n2)nc2cnccc21 9.33%
CCCNC(=O)C(=O)NCc1ccccn1 -4.32%
Cc1cc(NC(=O)CN2C(=O)NC3(CCCCCC3)C2=O)no1 -1.33%
O=C(CN1C(=O)NC2(CCCCC2)C1=O)Nc1ccccc1Cl 30.3%
Cc1ccc(NC(=O)NC(=O)CN2C(=O)NC3(CCCCCCC3)C2=O)c(C)c1 3.61%
Cc1ccc(NC(=O)CN2C(=O)NC3(CCC(C)CC3)C2=O)c(Cl)c1 (centres undefined) 21%
COc1ccccc1NC(=O)CN1C(=O)NC2(CCCCCCC2)C1=O -0.01%
Cc1cc(NC(=O)CN2C(=O)NC3(CCCCC3)C2=O)no1 -14.1%
CCCNC(=O)c1cccc(NC(=O)C(C)C)c1 -3.07%
O=C(NC1CCCc2ccccc21)c1cccc(S(=O)(=O)N2CCOCC2)c1 (centres undefined) 2.84%
Cc1ccc(OCC(=O)Nc2sc3c(c2C#N)CCC3)cc1 4.24%
CCc1onc(C)c1C(=O)Nc1cc(C)ccc1OC 7.34%
COc1ccc2c(c1)SCC/C2=C\CN1C(=O)CCC1=O -6.21%
Cn1c(NCCc2ccccc2)cc(=O)n(C)c1=O 1.23%
CCN(CC)S(=O)(=O)c1cccc(NC(=O)CSc2nnc(N)s2)c1 2.68%
CCc1nc(SCC(=O)Nc2ccc(OC)cc2[N+](=O)[O-])n[nH]1 11.8%
Cc1ccc(NC(=O)CSc2nnc(N)s2)c([N+](=O)[O-])c1 26.8%
CCN(CC)C(=O)CSc1nc2ccc(NC(=O)CSc3nnc(N)s3)cc2s1 19.7%
COc1ccc(NC(=O)CSc2nnc(N)s2)c([N+](=O)[O-])c1 8.5%
COc1ccc(NC(=O)CSc2n[nH]c(N)n2)c([N+](=O)[O-])c1 56.1%
CCCCOC(=O)C(C#N)c1nc2ccccc2nc1N1CCN(Cc2ccc3c(c2)OCO3)CC1 (centres undefined) -4.21%
C/C(=N\NC(=O)c1ccc(CN2CCOCC2)cc1)c1ccc(NC(=O)c2ccccc2)cc1 4.99%
COc1ccc(C2CC(c3ccccc3)=NN2C(=O)COC(=O)CNC(=O)c2ccccc2)cc1 (centres undefined) -5.9%
CCCCC(CC)C(=O)Nc1ccccc1C#N (centres undefined) 2.15%
CCOC(=O)C1CCCCN1Cc1cn[nH]c1-c1ccc(F)cc1F (centres undefined) 0.93%
CCOC(=O)NC1(Nc2cccc(Cl)c2)Oc2ccccc2O1 13.3%
Cc1[nH]n(C(C)(C)C)c(=O)c1Sc1ccc(Cl)cc1 -0.55%
Cc1[nH]n(-c2ccccc2)c(=O)c1-c1ccc(Cl)cc1 14.5%
O=C(CC1Oc2ccccc2NC1=O)NCc1ccccc1 (centres undefined) 2.31%
CC(=O)NCCc1nc2ccccc2n1CCOc1ccccc1C -3.06%
COCc1cc(=O)n2[nH]c(-c3cccc(Br)c3)cc2n1 6.67%
COc1cc(/C=N/NC(=S)Nc2cccc(C(=O)O)c2)cc(OC)c1OC 41%
COc1cc(/C=N/NC(=S)Nc2cccc(C(=O)O)c2)ccc1O 56.1%
O=C(O)c1cccc(NC(=S)N/N=C/c2cccc(O)c2)c1 56.3%
Cc1cccc(NC(=S)N/N=C/c2c[nH]c3ccccc23)c1 7.36%
COc1ccc(/C=N/NC(=S)Nc2cccc(C(=O)O)c2)cc1OC 38.7%
O=C(O)c1cccc(NC(=S)N/N=C/c2ccccn2)c1 26.1%
CCCCCCCCC(=O)N/N=C(\C)c1ccc(O)cc1O 0.48%
Cc1ccccc1OCCn1cc(/C(N)=N/O)c2ccccc21 3.74%
CCO[C@@H]1OC(C(=O)N2CCOCC2)=C[C@H](c2coc3ccccc3c2=O)[C@H]1CCCO -0.63%
CC(=O)c1ccc(NC(=O)c2ccc(S(=O)(=O)c3ccccc3)cc2)cc1 -3.53%
O=C(CC(Nc1ccc(F)cc1)c1ccccc1)c1ccccc1 (centres undefined) -9.06%
O=C(CN(Cc1ccccc1)C(=O)c1ccco1)NCc1ccc(F)cc1 4.59%
O=C(CSc1nc(O)cc(=O)[nH]1)N1c2ccccc2Sc2ccccc21 39.5%
N#Cc1c(N)nc(-c2ccccc2)nc1-c1ccccc1 -4.62%
N#Cc1c(-c2ccccc2)nc(-c2ccccc2)[nH]c1=O 5.14%
COCc1cc(C)nc(SCC(=O)Nc2cccc(C)c2C)c1C#N 6.16%
O=C(CSc1ccc(Cl)cc1)Nc1cccc(-c2nnc(-c3ccco3)o2)c1 6.07%
Cc1cccc(NC(=O)CSc2nnc(-c3ccccc3)n2N)c1C 1.89%
O=C(CSc1nc(-c2ccc(Cl)cc2)[nH]c(=O)n1)Nc1cccc(Cl)c1 -10.8%
Cc1nc(SCC(=O)N2c3ccccc3Sc3ccccc32)n[nH]1 17.3%
O=C(CCn1c(=O)oc2ccccc21)NC1=NCCS1 4.21%
C(=C\c1ccccc1)/C=N/N1CCN(Cc2ccccc2)CC1 3.39%
O=c1c2sccc2nc(SCc2cc(=O)n3ccccc3n2)n1Cc1ccccn1 18%
O=C(CSc1ccc(Cl)cc1)Nn1cnnc1 8.97%
N#CCCN1CCN(S(=O)(=O)c2ccc(S(=O)(=O)NC3CCCC3)cc2)CC1 5.82%
O=C(Cn1nc2n(c1=O)-c1ccccc1SC2)N/N=C/c1cccnc1 3.98%
COc1ccc(CN2C(=O)c3ccccc3C2=O)cc1C(=O)OC(C)C(=O)NC(N)=O (centres undefined) -1.41%
CC(SC(=S)N1CCCC1)C(=O)O (centres undefined) -0.65%
O=C(OCCN1CCOCC1)C(c1ccccc1)c1ccccc1 -9.47%
FC(F)(F)c1nnc2ccc(NCn3nnc4ccccc43)nn12 22.6%
O=C(c1cnc2n(c1=O)CCS2)N(C1CCCCC1)C1CCCCC1 11.3%
CC(C)C(C)(C#N)NC(=O)CSc1nc2scc(-c3ccc(F)cc3)c2c(=O)n1Cc1ccccc1 (centres undefined) 11.3%
COc1cccc(F)c1C(C[N+](=O)[O-])c1c(N)n(C)c(=O)n(C)c1=O (centres undefined) 2.97%
N#CCOc1nc(N2CCCC2)nc(N2CCCC2)n1 1.35%
Cc1cc(OCC(=O)c2ccc(F)cc2)ccc1N1C(=O)CCC1=O -4.66%
O=C(/C=C/c1ccco1)Nc1cccnc1Cl 5.61%
O=C(/C=C/c1ccco1)Nc1ccccc1C(=O)O 27.5%
COc1ccccc1NS(=O)(=O)c1cccc(C(=O)N/N=C/c2ccccc2OCC(=O)O)c1 16.5%
CCN(CC)S(=O)(=O)c1cccc(C(=O)N/N=C/c2ccccc2OCC(=O)O)c1 13.9%
COCCOC(=O)c1c(C)oc2ccc(NS(=O)(=O)c3ccc(C(=O)O)cc3)cc12 32.9%
COc1ccc(S(=O)(=O)Nc2ccc3oc(C)c(C(=O)O)c3c2)cc1 6.21%
O=C(O)c1cc(S(=O)(=O)Nc2ccc3oc(=O)sc3c2)ccc1O 51.1%
COCCOC(=O)c1c(C)oc2ccc(NS(=O)(=O)c3ccc(C)cc3)cc12 2.98%
Cc1cc(C(=O)CN2C(=O)C(=O)N(Cc3ccccc3)C2=O)c(C)n1-c1ccc2c(c1)OCCO2 -11.2%
CC(C)c1nc(SCC(=O)Nc2c[nH]c(=O)[nH]c2=O)c2cnn(-c3ccccc3)c2n1 -6%
CC(=O)OCC(=O)Nc1ccccc1OC(F)F -2.65%
Cc1ccc(CNC(=O)C2CCCN(c3nc4ccsc4c(=O)s3)C2)cc1 (centres undefined) -6.15%
C#CCOCCOCCOCCNc1nc(N2CCN(C(=O)C([C@@H](C)CC)n3cc(C(N)CO)nn3)CC2)nc(N2CCN(C(=O)[C@H](CCC(=O)O)n3cc(C(N)CC(C)C)nn3)CC2)n1 (some centres undefined) 2.95%
O=C(N=C1c2ccccc2CN1c1ccc(F)c(F)c1)c1cccnc1 3.87%
Cc1ccc(C(=O)Nc2c(C)cc(-c3ccc(Cl)cc3)oc2=O)cc1 2.9%
CC1(CCc2ccccc2)NC(=S)N(c2ccccc2)N1 (centres undefined) 10.2%
CCCCCC(=O)NNC(=S)NC(=O)c1ccccc1[N+](=O)[O-] 14.3%
CCCC(=O)Nc1ccc(C(=O)NNC(=O)c2cccc([N+](=O)[O-])c2)cc1 4.12%
CCCCC(=O)NNC(=S)NC(=O)c1ccc(C)cc1 59.8%
CCCCC(=O)NNC(=S)NC(=O)c1ccc([N+](=O)[O-])cc1 44.2%
CCCCCCCC(=O)NNC(=O)c1ccc([N+](=O)[O-])cc1 1.27%
Cc1cccc(NC(=S)NNC(=O)c2cccc([N+](=O)[O-])c2)c1 3.9%
CCCCC(=O)Nc1cccc(NC(=O)c2cccc([N+](=O)[O-])c2)c1 5.17%
O=C(CNC(=S)NC(=O)c1cccc([N+](=O)[O-])c1)c1ccccc1 -0.71%
